From PubChem BioAssay AID1445 (SRMLSC, 2008) come the findings set out here.

Screen size: about 220,000 compounds; about 910 (0.41%) were called active. For the sample, actives were picked, then their nearest neighbours and some compounds at random. Measured potencies and affinities stand elsewhere. A number with no mark means an inactive call.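 Rule for the calls: active = primary inhibition above the hit cutoff, then over 50% inhibition at one or more dose response concentrations (cut at about 23% in these data, passing the limit was not always enough); inconclusive = conflicting primary data, or primary hits not chosen for dose response; inactive = low primary inhibition, or under 50% at every dose.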

The assay deals with Aminopeptidase N (Plasmodium falciparum (isolate 3D7)) (UniProt O96935). Briefly: P. falciparum M1AAP inhibitors, biochemical, fluorogenic H-Leu-NHMec substrate, 1536-well (AID 1445).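 Note: plate controls were DMSO full reaction for no effect and no enzyme background for full effect.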 As to conditions: recombinant M1AAP, H-Leu-NHMec fluorogenic kinetic assay; at 30 µM, active compounds read high unless noted.
Sequence of Aminopeptidase N (Plasmodium falciparum (isolate 3D7)) (O96935 whole entry, looked up): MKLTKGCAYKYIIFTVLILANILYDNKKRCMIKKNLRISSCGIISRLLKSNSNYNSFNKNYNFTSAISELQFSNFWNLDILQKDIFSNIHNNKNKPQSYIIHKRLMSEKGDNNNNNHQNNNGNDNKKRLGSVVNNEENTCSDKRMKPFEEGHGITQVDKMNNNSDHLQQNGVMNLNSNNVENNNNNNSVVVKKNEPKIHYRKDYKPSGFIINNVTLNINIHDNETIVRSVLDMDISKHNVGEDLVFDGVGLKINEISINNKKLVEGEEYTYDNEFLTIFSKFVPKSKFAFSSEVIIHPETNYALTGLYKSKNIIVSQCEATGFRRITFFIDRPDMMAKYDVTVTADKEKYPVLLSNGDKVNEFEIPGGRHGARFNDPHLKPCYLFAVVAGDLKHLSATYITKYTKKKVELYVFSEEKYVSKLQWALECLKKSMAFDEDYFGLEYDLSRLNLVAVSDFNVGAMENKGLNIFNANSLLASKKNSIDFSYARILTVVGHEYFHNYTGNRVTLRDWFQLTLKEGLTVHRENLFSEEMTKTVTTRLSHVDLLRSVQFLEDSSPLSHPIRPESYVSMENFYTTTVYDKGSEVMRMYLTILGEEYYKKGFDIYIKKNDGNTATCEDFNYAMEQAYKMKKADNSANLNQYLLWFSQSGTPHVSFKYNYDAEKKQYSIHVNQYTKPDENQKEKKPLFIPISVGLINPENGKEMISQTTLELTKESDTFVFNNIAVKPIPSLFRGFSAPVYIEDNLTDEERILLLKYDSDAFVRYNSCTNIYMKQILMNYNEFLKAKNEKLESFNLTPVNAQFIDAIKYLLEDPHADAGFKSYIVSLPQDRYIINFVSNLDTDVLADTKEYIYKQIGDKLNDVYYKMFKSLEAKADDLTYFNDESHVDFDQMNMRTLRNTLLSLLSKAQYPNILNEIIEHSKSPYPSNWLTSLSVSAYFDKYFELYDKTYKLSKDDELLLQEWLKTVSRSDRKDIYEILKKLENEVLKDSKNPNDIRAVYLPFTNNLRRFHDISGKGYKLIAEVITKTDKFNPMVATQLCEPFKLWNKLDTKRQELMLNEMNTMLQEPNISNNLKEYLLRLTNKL
For orientation: inhibition means the drop in the measured response relative to a control, in per cent. For `Cc1cccc(NC(=O)C(NS(=O)(=O)c2ccc3c(c2)CCC(=O)N3)c2ccccc2)n1` (stereo not given), the inhibition was 2.64%.
The result for `CCOc1ccc(NC(=S)Nc2ccc(Br)cc2Cl)cc1` reads 2.64%; that for `COc1cc(C2c3c(-c4cc(C)cc(C)c4O)n[nH]c3C(=O)N2CCCO)cc(OC)c1OC` (stereo not given), 28.3% (active); that for `O=C(Nc1nccs1)c1csc2c1CCCC2`, 8.61%.
The result for `O=C(c1cnc2n(c1=O)CCS2)N(c1ccccc1)C1CCCCC1` reads 3.16%; that for `CC(=O)NS(=O)(=O)c1ccc(N=c2ssc3c2-c2cc(C)ccc2NC3(C)C)cc1`, 9.04%; that for `COc1ccc(N=CC2=C(O)CC(C)(C)CC2=O)cc1`, 13.6%.
To `CCn1c(NC(=O)c2cccs2)c(-c2cccs2)c(=O)c2ccccc21` belongs 27% (active).
For `CC(C)Oc1cccc(C(=O)C2CCCN(Cc3cnn(C(C)C)c3)C2)c1` (stereo not given), the inhibition is 3.98%.
To `C/C=C/c1ccc(OCCOc2ccc(C=O)cc2)c(OC)c1` belongs 9.05%.
To `O=S(=O)(Nc1ncnc2sc3c(c12)CCC3)c1ccc(Cl)s1` belongs 20%; to `O=C1C2C3C=CC(C4CC34)C2C(=O)N1/N=C/c1ccc(-c2ccc([N+](=O)[O-])cc2)o1` (stereo not given), 7.6%.
For `O=C(NC1CCCCC1)C(c1ccncc1)N(C(=O)Cn1nnc(-c2cccs2)n1)C1CCCC1` (stereo not given), the inhibition is 0.4%.
For the molecule `CC(=O)N(C(C)=O)N1C(=O)/C(=C/c2ccc(Cl)cc2)SC1=S`, the inhibition is 29.5%.
For the molecule `O=C1OC(c2cccs2)=N/C1=C\c1ccc(-c2cccc(Cl)c2)o1`, the inhibition is 24.5% (active).
To `O=C(CCCN1C(=O)/C(=C/c2ccco2)SC1=S)Nc1cccc(C(=O)O)c1` belongs 6.76%.
To `Cc1ccc(NC(=S)NC(=O)/C=C/c2ccco2)c(O)c1` belongs 10.8%; to `Cc1ccccc1CSc1nn2c(=O)c(C)nnc2s1`, 1.72%; to `CC(=O)c1ccc(NC(=O)CSc2nnc(-c3ccco3)c(-c3ccco3)n2)cc1`, 9.65%.
To `Cc1ccc2nc(-c3ccc(SCC(=O)N4CCc5ccccc54)nc3)[nH]c2c1` belongs 4.65%.
Turning to `CCc1cccc(C)c1NC(=O)COC(=O)c1ccc2c(c1)S(=O)(=O)c1ccccc1C2=O`, the inhibition was 1.58%.
To `COc1ccc(NC(=S)NCc2ccccn2)cc1OC` belongs 10.7%; to `O=C(O)C(Oc1ccc2c3c(c(=O)oc2c1)CCC3)c1ccccc1` (stereo not given), 24.2% (active).
As for `COC(=O)CN1C(c2ccc(Cl)cc2)=Nc2ccc(Cl)cc2C1c1ccccc1` (stereo not given), the inhibition was 8.62%.
To `CC(=O)c1cc(CN2C(=O)CCC2=O)cs1` belongs -1.15%; to `CC1(C)NC(=O)N(CC(O)COc2cccc(F)c2)C1=O` (stereo not given), 7.39%.
To `Cc1ccc(NC(=O)C(=O)NN)cc1` belongs 3.55%; to `O=C(CN1C(=O)/C(=C/c2ccccc2)SC1=S)NNC(=O)c1ccccc1O`, 6.33%; to `O=C(Nc1cc(C(F)(F)F)ccc1Cl)C(Sc1nnc(-c2cccs2)o1)c1ccccc1` (stereo not given), -4.08%.
The result for `COc1ccc(C=O)cc1OS(=O)(=O)c1ccc(NC(C)=O)cc1` reads 4.39%; that for `CCC1CCCCN1C(=O)CCc1nnc(C2CCCCC2)o1` (stereo not given), 0.86%; that for `CCc1c(C)c2cc(Cl)c(O)c(CN3CCCCC3)c2oc1=O`, -1.01%.
Regarding `Cc1ccc(SCC(=O)c2ccc[nH]2)cc1`, the inhibition is 2.44%.
In the case of `Cc1ccc(CNC(=O)C2CCCN(S(=O)(=O)c3cnc[nH]3)C2)cc1` (stereo not given), the inhibition was -2.21%.
The result for `O=C1Nc2ccc(F)cc2C12Nc1ccccc1-c1nnc(SCc3ccccc3Cl)nc1O2` (stereo not given) reads 14.4%; that for `Cc1nc(S/C(=C/c2ccc(-c3cccc(Cl)c3)o2)C(=O)O)n[nH]1`, -8.13%; that for `COc1ccccc1NS(=O)(=O)c1cc(NC(=O)c2cccs2)ccc1N1CCOCC1`, 3.5%.
To `CC1=C(C(N)=O)C(c2cccs2)NC(=O)N1` (stereo not given) belongs 0.41%.
As to `O=C(CSc1nnc(NCc2ccccc2)s1)NC1CCS(=O)(=O)C1` (stereo not given), the inhibition was -0.46%.
To `O=C(Nc1ccc(O)cc1)c1ccc2c(c1)C(=O)N(Cc1ccco1)C2=O` belongs 3.19%; to `Cc1nnc(NC(=O)c2sc3ccccc3c2Cl)s1`, 27.1% (active).
Consider `CCc1nnc(NS(=O)(=O)c2ccc(NC(=S)NC(=O)c3ccc(F)cc3)cc2)s1`, for which the inhibition was 22.7%.
The result for `Cc1ccc(-c2ccc(/C=N\NC(=O)c3cc4c(ccc5ccccc54)o3)o2)cc1[N+](=O)[O-]` reads 2.34%; that for `Cc1cccc(-n2cc(CN(C)Cc3nccn3C)c(-c3cccc(F)c3)n2)c1`, 4.73%.
For `CCn1c2ccccc2c2nnc(SCC(=O)Nc3cc(C)on3)nc21`, the inhibition is 1.82%.
Take `COc1cccc(N2CCN(CC(=O)Nc3nnc(-c4ccccc4)s3)CC2)c1`: the inhibition is -5.75%.
To `CCOc1ccc(NS(=O)(=O)c2ccc3[nH]c(=O)c(=O)[nH]c3c2)cc1` belongs 10.4%.
On to `CC(Sc1nc(N)cc(=O)[nH]1)C(=O)Nc1cccc(Cl)c1` (stereo not given), for which the inhibition is 14.1%.
Turning to `COc1ccc(OC)c(S(=O)(=O)N2CCC(C(=O)NCCc3ccccc3)CC2)c1`, the inhibition is -0.81%.
To `Cc1cc(C)n(-c2ccc(Oc3ccccc3)c(S(=O)(=O)O)c2)n1` belongs 1.18%; to `Cc1ccc(C(=O)N/N=C\c2ccc(-c3ccc(Cl)cc3)o2)cn1`, 8.72%; to `Cc1ccc(OCc2nc(-c3ccccn3)n[nH]2)cc1`, -24.5%.
To `Cn1c(SCC(=O)Nc2nccs2)nnc1C12CC3CC(CC(C3)C1)C2` belongs 6.61%.
The result for `CC1CCN(CCc2nc3cc(NS(=O)(=O)c4ccc(F)cc4)ccc3n2C)CC1` reads -3.38%.
For the molecule `O=C(c1cccc([N+](=O)[O-])c1)N1CCN(Cc2ccc3c(c2)OCO3)CC1`, the inhibition was 0.06%.
`COc1c(O)cc2oc(-c3ccc(O)cc3)cc(=O)c2c1O`: the inhibition was 17.2%.
Consider `CCOc1cccc(C(=O)NC(=S)Nc2cccnc2)c1`, for which the inhibition is 6.93%.
The result for `C=C(C)C(=O)Nc1cccc(C2=NOC3(C2)C[C@@H](C(N)=O)N(C(=O)c2ccc(Cl)cc2)C3)c1` (stereo not given in full) reads 4.17%; that for `O=C(N/N=C/c1cccc([N+](=O)[O-])c1)C1COc2ccccc2O1` (stereo not given), -7.31%; that for `O=S(=O)(NC1CCCC1)c1ccc(S(=O)(=O)N2CCCN(Cc3ccccc3)C2)cc1`, 0.63%.
